Results published in PubChem BioAssay AID602312 (The Scripps Research Institute Molecular Screening Center, 2012).
The source made the active and inactive calls.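 How the source made its calls: active means inhibition of at least 50% at 1 µM; inactive means inhibition below 50% at 1 µM.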

Target: sn-1-specific diacylglycerol lipase ABHD11 (Mus musculus) (UniProt Q8K4F5)
Assay: recombinant ABHD11 inhibition, late-stage follow-up, selectivity assay for DAGLb inhibitor project, biochemical, competitive gel ABPP, mouse, set 2 (AID 602312)

Sequence of sn-1-specific diacylglycerol lipase ABHD11 (Mus musculus) (Q8K4F5 whole entry, looked up): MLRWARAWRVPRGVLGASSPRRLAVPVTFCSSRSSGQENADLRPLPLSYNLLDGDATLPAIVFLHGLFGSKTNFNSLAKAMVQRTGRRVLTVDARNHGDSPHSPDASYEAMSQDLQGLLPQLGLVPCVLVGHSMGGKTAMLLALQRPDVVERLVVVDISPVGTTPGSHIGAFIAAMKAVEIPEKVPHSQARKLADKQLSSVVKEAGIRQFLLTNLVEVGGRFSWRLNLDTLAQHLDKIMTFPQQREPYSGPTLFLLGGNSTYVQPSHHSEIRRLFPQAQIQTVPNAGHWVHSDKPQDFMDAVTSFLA

## COc1ccc(-c2ccc(-c3cn(C(=O)N4CCCCC4c4ccccc4)nn3)cc2)cc1 (stereo unspecified)
  outcome: inactive
